For 12 compounds, growth results are on record in PubChem BioAssay (NCI).

Holding throughout (experiment): NCI-60 one-dose screen, 48 h (100 = growth as untreated, 0 = no growth, -100 = all killed)
Assay [1] deals with OVCAR-5 ovarian. The conditions noted are these: 10 µM.
In assay [2] the test system is OVCAR-4 ovarian. The settings on record: 10 µM.
The test system of assay [3] is SK-OV-3 ovarian. The conditions noted are these: 10 µM.
The subject of assay [4] is IGROV1 ovarian. The settings on record: 10 µM.
Assay [5] has as its system OVCAR-3 ovarian. The settings on record: 10 µM.
The subject of assay [6] is HS 578T breast. The settings on record: 10 µM.
The subject of assay [7] is NCI/ADR-RES ovarian. The settings on record: 10 µM.
For assay [8], the system named is T-47D breast. The conditions noted are these: 10 µM.
The subject of assay [9] is BT-549 breast. The conditions noted are these: 10 µM.
Assay [10] relates to MDA-MB-435 melanoma. The conditions noted are these: 10 µM.
In assay [11] the test system is SW-620 colon. The conditions noted are these: 10 µM.
In assay [12] the test system is MCF7 breast. The settings on record: 10 µM unless noted.
The test system of assay [13] is HCT-116 colon. The settings on record: 10 µM.
Assay [14] concerns HCC-2998 colon. The conditions noted are these: 10 µM.
For assay [15], the system named is KM12 colon. The conditions noted are these: 10 µM.
Assay [16] has as its system RPMI-8226 leukemia. The settings on record: 10 µM.
Assay [17] concerns OVCAR-8 ovarian. The conditions noted are these: 10 µM.

Compounds without any hit were thinned out: in the full panel of roughly 83,000, 20% have a hit.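 The test compound was applied at a single concentration to cells in 96-well plates for 48 hours, and percent growth was recorded.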 Values without a mark were called inactive. Activity calls are given as the source filed them. Rule for the calls: active = growth percent below 10; inactive = the rest.

As for `COc1cc2c(cc1OC)[C@H](C(=O)O)[C@@H](c1ccc(OC(C)C)c(OC)c1)N(C)C2=O`, the growth in assay [1] is 98%; in [2], 100%; in assay [3], 104%; in assay [4] it was 138%; in assay [5], 104%; in assay [6], 89.3%. The growth is 111% in [7]; 96% in [8]; 91.6% in assay [9]; 101% in assay [10]; 109% in assay [11]; 108% in assay [12]. The figures for the growth in [13], in assay [14] and in assay [15] were 101%, 108% and 107%, respectively.

For `O=C1N(C[P+](c2ccccc2)(c2ccccc2)c2ccccc2)CCCN1C[P+](c1ccccc1)(c1ccccc1)c1ccccc1`, the growth in assay [16] was 115%; in assay [17], 99.5%; in assay [1], 110%; in assay [2] it was 107%; in assay [4], 98%; in assay [5], 101%. Besides, the growth is 99.8% in assay [6]; 111% in assay [7]; 103% in assay [9]; 105% in assay [10]; 109% in assay [11]; 98.7% in assay [12]. Moreover, the growth in [13] is 97%; in assay [15], 111%.

For the compound `O=C(O)c1ccc(S(=O)(=O)O)cc1`, the growth in [1] was 107%; in assay [2] it was 104%; in assay [3], 112%; in [5] it was 119%; in assay [6], 87.6%; in assay [7], 100%. The growth in assay [8] is 106%; in [10], 114%; in assay [11] it was 104%; in assay [12] it was 96.2%; in assay [13] it was 108%; in assay [14], 105%. Besides, in [15], the growth is 109%.

In the case of `Nc1ccccc1SC(CC(=O)c1ccccc1)c1c(Cl)cccc1Cl` (centres undefined), the growth in assay [17] was 68.7%; in assay [1] it was 89.6%; in assay [2], 66%; in assay [3], 73.3%; in assay [4], 62.7%; in [5], 46.5%. In addition, the growth in [6] is 84.9%; in [7] it was 69.2%; in [8], 69.4%; in assay [9], 68%; in assay [10] it was 39.7%; in [11], 10.2%. Also, the growth in assay [12] was 14.8%; in assay [13] it was -29.7% (active); in assay [14] it was 86.9%; in assay [15], 33.1%.

`COc1ccc(/C=C/c2cccc[n+]2C)cc1`: the growth in [17] is 105%; in assay [1], 95.8%; in assay [2], 107%; in assay [3] it was 78.8%; in assay [4], 85.3%; in assay [5], 103%. The growth in assay [6] is 119%; in assay [7], 103%; in assay [8] it was 97.4%; in assay [9], 89.8%; in assay [10], 100%; in assay [11] it was 79.9%. Besides, the growth in assay [12] is 96%; in [13] it was 106%; in assay [14], 83.6%; in [15] it was 33%.

As to `COc1ccc(C)cc1OC`, the growth in assay [17] was 102%; in assay [1] it was 114%; in [2], 104%; in assay [3] it was 108%; in assay [4] it was 99.8%; in assay [5] it was 102%. The growth in assay [6] was 114%; in [7] it was 101%; in assay [8], 107%; in assay [9], 114%; in assay [10] it was 108%; in assay [11], 107%. The growth was 102% in [12], 105% in assay [13], 100% in assay [14] and 105% in assay [15].

Take `C=CCNc1nnc(C)s1`: the growth is 101% in assay [16]; 96% in [1]; 113% in [2]; 115% in assay [3]; 110% in assay [5]; 103% in assay [7]. The growth in assay [8] is 95.4%; in [9], 122%; in [10], 124%; in assay [11], 107%; in assay [12], 102%; in [13], 104%. The figures for the growth in assay [14] and in assay [15] were 112% and 101%, respectively.

For the compound `Cc1nc2ccccc2c(C(=O)O)c1O`, the growth in assay [16] is 179%; in assay [17] it was 102%; in assay [1], 91.4%; in assay [2], 116%; in [3], 95.3%; in [5], 113%. In addition, the growth in [6] is 88.1%; in assay [7] it was 94.5%; in assay [8], 91.3%; in assay [11] it was 110%; in assay [12] it was 103%; in [13] it was 88.3%. Also, the growth in assay [14] is 89%; in assay [15], 120%.

On to `CC(=O)Nc1cccc(Cl)c1C`, for which the growth is 96.5% in assay [17]; 103% in assay [1]; 109% in assay [2]; 101% in assay [3]; 102% in assay [4]; 102% in assay [5]. Moreover, the growth in assay [6] is 92.9%; in [7] it was 104%; in assay [10], 94.8%; in assay [11], 101%; in [12] it was 105%; in [13], 103%. The growth in [14] was 107%; in [15], 98.9%.

For the compound `Nc1ccc(CC(=O)O)c(N)c1`, the growth in assay [17] is 106%; in assay [1] it was 96.1%; in [2], 98.6%; in assay [3], 93%; in assay [4] it was 106%; in assay [5], 97.2%. Besides, the growth in assay [6] is 96.7%; in assay [7], 96.5%; in assay [8] it was 117%; in [9] it was 105%; in assay [10] it was 97.6%; in assay [11] it was 100%. Also, the growth in assay [12] is 99.3%; in assay [13] it was 103%; in assay [14], 104%; in [15], 93.5%.

In the case of `CC1(O)OC(COc2ccc(Cl)cc2)COC1O` (centres undefined), the growth in assay [17] is 100%; in [1] it was 111%; in assay [2], 99.1%; in assay [3], 116%; in assay [4] it was 113%; in assay [5] it was 116%. For the same compound, the growth in assay [6] was 95.5%; in [7] it was 103%; in assay [9], 112%; in [10], 106%; in [11], 101%; in [12], 90.4%. In addition, the growth is 103% in [13], 109% in [14] and 108% in assay [15].

Consider `CC(C(=O)O)(C1CCCCC1)C1(O)CCCCC1` (centres undefined), for which the growth is 104% in assay [17]; 109% in [1]; 108% in assay [2]; 101% in [3]; 101% in [4]; 107% in [5]. Further, the growth was 119% in [6]; 106% in assay [7]; 102% in [8]; 103% in [9]; 105% in assay [10]; 105% in [11]. Also, the growth was 105% in assay [12], 104% in assay [13], 96.3% in assay [14] and 98.4% in [15].
